The values that follow come from PubChem BioAssay (NCATS).

SMILES strings stand for the structures. Inconclusive results are not listed. Entries that show only a call come without a potency. Calls of active or inactive are those of the source. Calls follow the shape of the dose curve; as a rule, active = well fitted cell-killing curve with a large enough effect; inconclusive = small, poorly fitted or top-dose-only effect; inactive = flat fitted curve, though single readings scatter.
Potency is read from the fitted curve at half-maximal effect.

This test can be described thus: Quantitative highthroughput screen to assess conditional lethalithy of P12 Ichikawa cells grown in RPMI1640 with dialyzed fetal bovine serum (RPMI+ds) (AID 1963880). Also: nearly all actives have a fitted effect of over 35% in size. The note with it: ATP luminescence, 48 h; Potency: P12-Ichikawa viability; series mostly up to 45.8 µM. The source says:
Assay Provider: Jason Cantor Ph.D.
Department of Biochemistry
University of Wisconsin-Madison, Madison, WI, USA
Chemical screening studies have identified drug sensitivities across hundreds of cancer cell lines but most putative therapeutics fail to translate. Discovery and development of drug candidates in models that more accurately reflect nutrient levels in human blood is a major challenge. Here we performed high-throughput screens in conventional versus Human Plasma-Like Medium (HPLM) to identify compounds that were "missed" when screening using the artificial culture condition. Sets of conditional anticancer compounds spanned phases of clinical development and included non-oncology drugs were assessed. […] We also traced conditional phenotypes for several chemotherapeutics to availability of HPLM-specific metabolites and confirmed others for compounds whose reported targets are encoded by nonessential genes. Our findings establish generalizable strategies for exploiting conditional lethality in HPLM to reveal therapeutic candidates and mechanisms of action in cancer cells.
Described herein are the results of each viability screens against three cell lines: NOMO1 (an acute myeloid leukemia cell line); P12-Ichikawa (a T-cell acute lymphoblastic leukemia); and SEM (a B-cell ALL). Each assay was screened using 3 different cell culture media: homemade human plasma-Like medium with 10% dialyzed fetal bovine serum (HPLM+ds); RPMI1640 with 10% untreated FBS and 5mM glucose (RPMI+s); and RPMI1640 with 10% dialyzed fetal bovine serum and 5 mM glucose (RPMI+ds).
PROTOCOL TABLE (as described by Inglese J, Shamu CE and Guy RK. 2007)
SEQUENCE No. (e.g., 1, 2, 3, etc.); […] (e.g., Cells, Incubation, Reagent, etc.); VALUE and DESCRIPTION.
1; Cells; 5 uL; white, solid bottom 1536-well Greiner assay plate.
2; Compounds; 23 nL; Kalypsis pin tool (Wako USA) equipped with a 1536-well pin head to transfer to the assay plates.
3; Incubation; 48 hours; 37C incubation.
4; Reagent; 3 uL; CellTiter Glo (Promega).
5; Incubation; 5 min, room temperature
6; Detection; Luminescence, Viewlux PerkinElmer.
NOTES (numbers refer to Sequence numbers above)
1. Briefly, 5 ul of cell reagent was dispensed using a Multidrop Combi Dispenser. The NOMO1 and SEM cells were plated at 500 cells/well and the P12-Ichikawa line at 1000 cells/well.
2. After seeding the cells, 23 nL of MIPE 4.1 library compounds (in DMSO) were added to each plate using a Kalypsys 1536 Pintool dispenser. Bortezomib at final concentration of […] and DMSO were added to each plate as positive and negative controls respectively. For each screen, MIPE 4.1 compounds were added over an eleven-point concentration range […] in 3-fold dilutions.
3. Each plate was covered with a stainless steel gasketed lid to prevent evaporation and incubated for 48 hour at 37C, 95% relative humidity, and 5% CO2.
4-5. Three microliter CellTilter-GloTM luminescent substrate mix (Promega) reagent was added to the assay plate and incubated at room temperature for 5 min.
6. The luminescence signal was measured using a ViewLux (PerkinElmer) multiplate reader with a 2 second exposure time per plate. Data for each compound were normalized as percent viability such that measurements for DMSO and the empty well controls in each plate were defined as 100% and 0%, respectively.
For `C[C@]12CC[C@H](O)CC1=CC[C@H]1[C@H]3CCC(=O)[C@@]3(C)CC[C@@H]12`, the Potency entry was “inactive”.
Consider `COc1ccc2c(c1OC)CN1CCc3cc4c(cc3C1C2)OCO4` (stereo not given), for which the Potency was 1.66 µM (active).
Then `C[C@@H]1CC[C@@]2(OC1)O[C@H]1C[C@H]3[C@@H]4CC=C5C[C@@H](O[C@@H]6O[C@H](CO)[C@@H](O[C@@H]7O[C@@H](C)[C@H](O)[C@@H](O)[C@@H]7O)[C@H](O)[C@@H]6O[C@@H]6O[C@@H](C)[C@H](O)[C@@H](O)[C@@H]6O)CC[C@]5(C)[C@@H]4CC[C@]3(C)[C@@H]1[C@H]2C`, with 23.5 µM (active); and `CCCN1CCO[C@@H]2c3cc(O)ccc3OC[C@@H]21`, with 26.4 µM (active); and `NCC1(CC(=O)O)CCCCC1`, with “inactive”.
Regarding `CC(=O)N(C)c1cccc(-c2ccnc3c(C(=O)c4cccs4)cnn23)c1`, the Potency result was “inactive”.
Then `CC(=O)OCC1=C(C(=O)O)N2C(=O)[C@@H](N)[C@@H]2SC1`, with 2.35 µM (active); and `CC=C(C)C(=O)O[C@H]1C(C)=C2[C@@H]3OC(=O)[C@@](C)(O)[C@@]3(O)[C@@H](OC(=O)CCC)C[C@](C)(OC(C)=O)[C@@H]2[C@@H]1OC(=O)CCCCCCC`, with 0.132 µM (active).
`C[C@](O)(CS(=O)(=O)c1ccc(F)cc1)C(=O)Nc1ccc(C#N)c(C(F)(F)F)c1`: the Potency entry is “inactive”.
For the molecule `C=C(C)[C@H]1Cc2c(ccc3c2O[C@@H]2COc4cc(OC)c(OC)cc4[C@@H]2C3=O)O1`, the Potency is 4.69 µM (active).
In the case of `CCOP(=O)(OCC)C(C)NC(=O)N(CCCl)N=O` (stereo not given), the Potency entry is “inactive”.
`Cc1cccc(C)c1NC(=O)CN1CCCC1=O`: the Potency entry is “inactive”.
In the case of `CCOC(=O)Nc1ccc(NCc2ccc(F)cc2)cc1N`, the Potency result is “inactive”.
With `C#CC1(O)CCC2C3CCC4=CC(=O)CCC4(C)C3CCC21C` (stereo not given), the Potency entry was “inactive”.
Take `CC(C)(C)[C@]1(O)C[C@@H]2OC(=O)C[C@@]23C(=O)O[C@@H]2OC(=O)[C@H](O)C213` (stereo not given in full): the Potency entry is “inactive”.
As to `CCN(CC)C(=O)c1ccc(C2=CC3(CCNCC3)Oc3cccc(O)c32)cc1`, the Potency result was “inactive”.
`COc1ccc2c(c[n+](C)c3c4cc5c(cc4ccc23)OCO5)c1OC`: the Potency is 14.8 µM (active).
For `CC(=Cc1csc(C)n1)[C@@H]1C[C@H]2O[C@]2(C)CCC[C@H](C)[C@@H](O)[C@@H](C)C(=O)C(C)(C)[C@@H](O)CC(=O)O1`, the Potency entry is “inactive”.
Then `C[C@@H]1[C@H](O)[C@@H](C)C=CC=CCCC=CC=CC=CC=C[C@H](O[C@H]2O[C@@H](C)[C@H](O)[C@@H](N)[C@@H]2O)CC2O[C@](O)(C[C@@H](O)[C@H](O)CC[C@@H](O)C[C@@H](O)C[C@@H](O)CC(=O)O[C@H]1C)C[C@H](O)[C@H]2C(=O)O`, with “inactive”.
As for `NC1=NC(=O)N2CC12` (stereo not given), the Potency is 6.62 µM (active).
As to `O=C1CCC[C@@H]2[C@H]3CCCN4CCC[C@@H](CN12)[C@@H]34`, the Potency entry is “inactive”.
As for `O=c1[nH]c2ccccc2n1C1CCN(Cc2ccc(-c3[nH]c4cc5ncnc5cc4nc3-c3ccccc3)cc2)CC1`, the Potency entry was “inactive”.
With `CC[C@H]1C=CC=CC[C@@H](C)[C@H](O)[C@@](C)(O)C(=O)[C@@H](C)[C@H](O)[C@@H](C)C(=O)[C@@H](C)[C@H](O)[C@@H](C)C=CC(=O)O[C@@H]2[C@@H](C)[C@H](CC1)O[C@]1(CC[C@H](C)[C@H](C[C@@H](C)O)O1)[C@H]2C`, the Potency was 5.26 µM (active).
Then `CCN1C[C@]2(OC(=O)c3ccccc3NC(C)=O)CC[C@H](OC)[C@@]34[C@H]5CC6[C@@H](OC)C[C@](O)(C(C[C@@H]23)[C@@H]14)[C@@]5(O)[C@@H]6OC`, with “inactive”.
As for `C#C[C@]1(O)C=C[C@@H]2[C@@H]3CCC4=CC(=O)CC[C@@H]4[C@H]3CC[C@@]21CC`, the Potency result is “inactive”.
For the molecule `CC(C)[C@]12O[C@@H]1[C@@H]1O[C@]13[C@]1(O[C@H]1C[C@@H]1C4=C(CC[C@@]13C)C(=O)OC4)[C@H]2O`, the Potency was 0.0012 µM (active).
With `CN[C@@H]1Cc2cccc3[nH]c(=O)n(c23)C1`, the Potency entry was “inactive”.
In the case of `C[C@]12CC[C@@H]3c4ccc(OC(=O)N(CCCl)CCCl)cc4CC[C@H]3[C@@H]1CC[C@@H]2OP(=O)(O)O`, the Potency result is “inactive”.
For the molecule `C[C@H]([C@H](O)CCC(C)(C)O)[C@H]1CC[C@@]2(O)C3=CC(=O)[C@@H]4C[C@@H](O)[C@@H](O)C[C@]4(C)[C@@H]3CC[C@]12C`, the Potency result is “inactive”.
Consider `CN(C)CCc1ccc(O)cc1`, for which the Potency result is “inactive”.
Then `COc1ccc(C(=O)c2c(C)n(CCN3CCOCC3)c3cc(I)ccc23)cc1`, with 8.33 µM (active); and `O=P1(NCCCl)OCCCN1CCCl` (stereo not given), with “inactive”.
Turning to `O=C1C=CC[C@@H]2[C@H]3CCCN4CCC[C@@H](CN12)[C@@H]34`, the Potency result was “inactive”.
With `Cc1sc2c(c1C)C(c1ccc(Cl)cc1)=N[C@@H](CC(=O)OC(C)(C)C)c1nnc(C)n1-2`, the Potency was 2.64 µM (active).
Then `COc1cc2cc(c1Cl)N(C)C(=O)C[C@H](OC(=O)C(C)C)[C@]1(C)O[C@H]1[C@H](C)[C@@H]1C[C@@](O)(NC(=O)O1)[C@H](OC)C=CC=C(C)C2`, with “inactive”; and `CC(C)(O)C=CC(=O)[C@](C)(O)[C@H]1[C@H](O)C[C@]2(C)[C@@H]3CC=C4[C@@H](C=C(O)C(=O)C4(C)C)[C@]3(C)C(=O)C[C@@]12C`, with 0.166 µM (active).
As to `CC(N[C@H]1C[C@H]1c1ccccc1)c1ccc2c(c1)OCCO2` (stereo not given in full), the Potency entry is “inactive”.
With `CC(C)(C)c1cc(C=C(C#N)C#N)cc(Br)c1O`, the Potency entry was “inactive”.
Then `Cc1ccccc1-n1c(Cn2ncc3c(N)ncnc32)nc2cccc(C)c2c1=O`, with 3.32 µM (active); and `Oc1ccc2c3c1O[C@H]1c4[nH]c5c(c4C[C@@]4(O)[C@@H](C2)N(CC2CC2)CC[C@]314)C[C@@]1(O)[C@H]2Cc3ccc(O)c4c3[C@@]1(CCN2CC1CC1)[C@H]5O4`, with “inactive”.
